Among the data in PubChem BioAssay (NCATS) are Potency values, retold here.

The structures appear in SMILES notation. Results filed as inconclusive are left out. Active and inactive are the calls of the source. The call rests on the fitted dose curve; in most records, active means well fitted cell-killing curve with a large enough effect; inconclusive means small, poorly fitted or top-dose-only effect; inactive means no such curve, though single readings can be large or run the other way.
Potency means the concentration at half of the fitted maximal effect.

The nature of this experiment: qHTS of pediatric cancer cell lines to identify multiple opportunities for drug repurposing: Primary screen for SJ-GBM2 cells (AID 1347091). The settings on record: SJ-GBM2 viability, CellTiter-Glo luminescence, 48 h; series mostly up to 46 µM. An excerpt: Drug repurposing or repositioning has been offered as a strategy for drug development in oncology programs. This approach has special potential for childhood cancers and other rare or orphan diseases, where the expected return on new drug development has been a disincentive to pharmaceuticals.
In this project we exploit the poly-pharmacology of drugs to discover new indications via phenotypic screening of a panel of 19 well-characterized cell lines derived from solid tumors seen in children and adolescents. The goal is to identify approved drugs with previously unrecognized anticancer properties that has the potential to reveal new mechanisms and biological processes involved in carcinogenesis or drug resistance. We employed a titration-based paradigm (quantitative high-throughput screening or qHTS), where all compounds were tested at multiple concentrations for their effect on cell viability. Concentration-response curves (CRCs) were derived directly from the primary screen, and both potency and efficacy values were used to identify compounds with robust bioactivity profiles. We screened the NIH Chemical Genomics Center (NCGC) Pharmaceutical Collection (NPC) and Mechanism Interrogation Plate (MIPE) small molecule collections of approved and investigational compounds against these cell lines; and measured metabolically active cells after 48 hours of compound treatment as a proxy for cell viability.
Assay Submitter: Nathalia J. Martinez, National Center for Advancing Translational Sciences, National Institutes of Health, Rockville, MD, USA; email: natalia.martinez@nih.gov
[1] Shen, M et al. Quantitative high-throughput phenotypic screening of pediatric cancer cell lines identifies multiple opportunities for drug repurposing. Oncotarget 2017 Dec 19;9(4):4758-4772. PMID 29435139.
The cells were obtained from University of North Carolina (UNC), Pediatric Preclinical Testing Program (PPT), and Coriell Institute (CI).
qHTS cell viability assay:
Cells were assayed in growth media at a density of 500-1,000 cells/well. Five microliters of cells were dispensed into 1,536-well, white, solid-bottom, TC-treated plates (Greiner Bio One) using a multidrop dispenser and incubated at 37 degrees C, 5% CO2, under a humidified atmosphere for 5 hours. Twenty-three nanoliters of compounds and controls (neutral control DMSO or positive control bortezomib at final concentration of 2.3 µM) were subsequently transferred by Kalypsys pintool. For primary screens, the MIPE collection was tested at 11-point dilutions (final concentrations range from 0.78 nM to 46 µM) and the NPC collection at 8-point dilutions (final concentrations range from 0.59 nM to 46 µM). Compounds tested in follow-up screens were assayed at 11-point dilutions. Cells were incubated for 48 hours, followed by addition of 3 uL of CellTiter-Glo (Promega). After a 15 min incubation at room temperature, samples were analyzed for luminescence intensity using a ViewLux High-throughput CCD imager equipped with clear filters.
Background: Quantitative high-throughput screening tests each substance at several concentrations.
In the case of `CCc1cnn2c(NCc3ccc[n+]([O-])c3)cc(N3CCCC[C@@H]3CCO)nc12`, the Potency was 0.0235 µM (active).
The result for `CC(C)c1cnn2c(NCc3ccccc3)cc(NCCCCCCN)nc12` reads 16.6 µM (active).
As for `CC(C)(O)Cn1c(NC(=O)c2ccc(-c3cn[nH]c3)s2)nc2cc(CN3CCOCC3)ccc21`, the Potency was 0.743 µM (active).
The result for `CCOC(=O)C1=C(C)NC(=S)NC1c1cccc(O)c1` (stereo not given) reads 0.0372 µM (active).
On to `CCNC(=O)c1cc2c(-c3cc(OCCN4CCCC4)c(Cl)cc3Cl)nc(N)nc2s1`, for which the Potency was 2.09 µM (active).
`O=c1ccn([C@@H]2O[C@H](CO)[C@H](O)[C@@H]2F)c(=O)[nH]1`: the Potency entry is “inactive”.
For `CN1CCc2c(c3ccccc3n2Cc2ccc(C(=O)NO)cc2)C1`, the Potency is 23.5 µM (active).
Take `CC(C)OC(=O)[C@H](C)N[P@](=O)(OC[C@H]1O[C@@H](n2ccc(=O)[nH]c2=O)[C@](C)(F)[C@H]1O)Oc1ccccc1`: the Potency entry is “inactive”.
`CC(=CC(=O)Nc1ccccc1C(=O)O)c1ccc2ccccc2c1`: the Potency result was “inactive”.
For `O=C(C=CC#Cc1cccc(NS(=O)(=O)c2ccccc2)c1)NO` the value was 1.66 µM (active); for `COc1ccc(C[C@@H](C)[C@@H](C)Cc2ccc(OC)c(OC)c2)cc1OC`, 0.418 µM (active).
In the case of `CC(C=CC(=O)NO)=C[C@@H](C)C(=O)c1ccc(N(C)C)cc1`, the Potency is 1.87 µM (active).
The result for `COc1cc(C=CC(=O)CC(=O)C=Cc2ccc(O)c(OC)c2)ccc1O` reads 30.3 µM (active); that for `O=C(Nc1nnc(-c2ccco2)o1)c1cc(-c2ccccc2)nc2ccccc12`, 7.43 µM (active).
For `NS(=O)(=O)OC[C@@H]1C[C@@H](n2ccc3c(N[C@H]4CCc5ccccc54)ncnc32)C[C@H]1O` the value was 0.296 µM (active); for `CC(=O)OCC(=O)[C@@]1(O)CC[C@H]2[C@@H]3CCC4=CC(=O)CC[C@]4(C)[C@@H]3C(=O)C[C@@]21C`, “inactive”.
The result for `NC[C@H]1O[C@H](O[C@H]2[C@@H](O)[C@@H](O[C@H]3O[C@H](CO)[C@@H](O)[C@H](N)[C@@H]3O)[C@H](N)C[C@@H]2N)[C@H](N)C[C@H]1O` reads “inactive”; that for `COc1cc(OC)cc(-c2ccc3ncc4ccc(=O)n(-c5ccc(N6CCNCC6)c(C(F)(F)F)c5)c4c3c2)c1`, 4.18 µM (active); that for `CN[C@@H]1C[C@H]2O[C@@](C)([C@H]1OC)n1c3ccccc3c3c4c(c5c6ccccc6n2c5c31)C(=O)N[C@H]4O`, 0.118 µM (active).
On to `COc1ccnc2[nH]cc(C(=O)C(=O)N3CCN(C(=O)c4ccccc4)C[C@@H]3C)c12`, for which the Potency entry is “inactive”.
For `Cc1ccc([N+](=O)[O-])cc1S(=O)(=O)N(C)N=Cc1cnc2ccc(Br)cn12` the value was 0.118 µM (active); for `CC(C=CC1=C(C)CCCC1(C)C)=CC=CC(C)=CC(=O)Nc1ccc(O)cc1`, 38.2 µM (active).
`C[C@@H]1C(=O)O[C@H]2CC34[C@H]5C[C@@H](C(C)(C)C)C36[C@H](OC(=O)[C@@H]6O)O[C@@]4(C(=O)O5)[C@]21O` (stereo not given in full): the Potency entry was “inactive”.
The result for `OCCNC1CCCc2c1[nH]c1ccc(-c3ccccc3)cc21` (stereo not given) reads 23.5 µM (active).
As to `C=CCNC1=C2C[C@@H](C)C[C@H](OC)[C@@H](O)[C@@H](C)C=C(C)[C@H](OC(N)=O)[C@@H](OC)C=CC=C(C)C(=O)NC(=CC1=O)C2=O`, the Potency is 0.59 µM (active).
The result for `O=C(O)CCCCCC(=O)NN=C1CCCC1` reads “inactive”; that for `Cn1cc(C2=C(c3c4n(c5ccccc35)CCC(CN)C4)C(=O)NC2=O)c2ccccc21` (stereo not given), 14.8 µM (active); that for `COc1ccc(Nc2nccc(NCCO)n2)cc1`, “inactive”.
For `C[C@H](O)[C@@H]1C(=O)N2C(C(=O)O)=C(S[C@@H]3CN[C@H](CNS(N)(=O)=O)C3)[C@@H](C)[C@@H]12` the value was “inactive”.
With `Cc1cnn(C)c1C(=O)Nc1cc(Nc2ccc3c(C=Cc4ccccn4)n[nH]c3c2)ccc1F`, the Potency is 18.7 µM (active).
For the compound `COc1cc(O)c2c(c1)C1OC1C[C@H](O)[C@H](O)C(=O)C=CC[C@H](C)OC2=O` (stereo not given in full), the Potency was 8.33 µM (active).
The result for `O=C1c2cccc(O)c2C(=O)c2c(O)cc(CO)cc21` reads “inactive”.
As to `O=C(O)[C@H](CC(=O)N1C[C@@H]2CCCC[C@H]2C1)Cc1ccccc1`, the Potency result was “inactive”.
With `COc1cc(C)c(C=CC(C)=CC=CC(C)=CC(=O)O)c(C)c1C`, the Potency result was “inactive”.
The result for `CC(=O)O[C@]1(C(C)=O)CC[C@H]2[C@@H]3C=C(C)C4=CC(=O)CC[C@]4(C)[C@@H]3CC[C@@]21C` reads 14.8 µM (active); that for `C[N+]1(C)[C@@H]2C[C@@H](OC(=O)C(O)(c3cccs3)c3cccs3)C[C@H]1[C@@H]1O[C@@H]12`, “inactive”; that for `C=CC(=O)Nc1ccc2ncnc(Nc3ccc(OCc4cccc(F)c4)c(Cl)c3)c2c1`, 0.0296 µM (active).
The result for `NC(=O)c1ncn([C@@H]2O[C@H](CO)[C@@H](O)[C@@H]2O)c1O` reads “inactive”; that for `Oc1ccc([C@@H]2Oc3ccc(O)cc3[C@@H]3CCC[C@@H]32)cc1`, 13.2 µM (active); that for `CC(C)(C)[N+]([O-])=Cc1ccc(S(=O)(=O)O)cc1S(=O)(=O)O`, “inactive”.
